Screen size: about 420,000 compounds; about 64,000 (15%) were called active. Another 27% or so got no clear call; they are omitted. Only a sample is shown. Unmarked numbers belong to inactive results. Calls come from the whole dose curve; as a rule, active = well fitted inhibition curve with a large enough effect; inconclusive = small, poorly fitted or top-dose-only effect; inactive = flat fitted curve, though single readings scatter.
Assay: qHTS for Inhibitors of human tyrosyl-DNA phosphodiesterase 1 (TDP1): qHTS in cells in absence of CPT; note: nearly all actives have a fitted effect of over 55% in size
Conditions: DT40 Tdp1-/- hTDP1 cells, no CPT, ATP luminescence, 48 h; activity change, negative = growth inhibition: at 46.2 µM (top of the series)
Summary of the method: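 Stably hTDP1-transfected Tdp1-null chicken DT40 cells were treated with library compounds minus camptothecin and grown for at least 48 hr at 37 °C, after which cellular ATP was quantified by luminescence.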
% is set by controls: 0 for no effect and ±100 for the full control effect; potency is the fitted concentration of half-maximal effect.

SMILES | activity change, negative = growth inhibition [%] | Potency
CC(=O)N1CCCc2cc(S(=O)(=O)Nc3ccc(Cl)cc3F)ccc21 | – | 23.1 µM (active)
Cc1ccc(N2C(=O)C3C(c4ccccc4)(C2=O)C3(c2ccccc2)c2ccccc2)cc1 (centres undefined) | – | 13 µM (active)
CC[C@@]1(C(=O)OC)N[C@H](CN(C)C(C)=O)[C@@H]2C(=O)N(C)C(=O)[C@@H]21 | -6.42 | –
COc1ccc(Cc2nnc(SCC(=O)Nc3ccc(C)c(Cl)c3)[nH]c2=O)cc1 | -11.1 | –
COc1ccccc1NC(=O)c1ccc2nc(N3C(=O)CCC3=O)sc2c1 | -2.13 | –
C#CCO[C@@H]1C[C@H](n2cnc3c(=O)[nH]c(NC(=O)C(C)C)nc32)O[C@@H]1CO | 3.17 | –
CCN(CC)C(=O)CSc1nc2ccccc2n1CC(=O)N1CCN(c2ccccc2OC)CC1 | -28 | –
Cc1ccc(C(=O)CS(C)(=O)=O)cc1 | -5.59 | –
C=C(C)CNC(=S)/N=c1\scc(C)n1CC | – | 20.6 µM (active)
CNC(=O)C1CN(C(=O)c2cccc(S(=O)(=O)N3CCc4ccccc43)c2)c2ccccc2O1 (centres undefined) | – | 5.8 µM (active)
COc1ccccc1NC(=O)C1=C(C)Nc2nnnn2C1c1cccc(Br)c1 (centres undefined) | 5.32 | –
CSc1sc(C(=O)NC(=O)NCc2cccnc2)c(C)c1-c1ccon1 | -28.8 | –
O=C(O)CC1(CC(=O)Nc2cccc(C(F)(F)F)c2)CCCC1 | -12.9 | –
Cc1cc(=O)oc2cc(NC(=O)C(C)Oc3ccccc3)ccc12 (centres undefined) | -22.7 | –
Cc1cc(C)n2nc(C(=O)Nc3cccc(S(=O)(=O)N4CCOCC4)c3)nc2n1 | -4.7 | –
O=C(O)c1cc(S(=O)(=O)N(Cc2ccccc2)c2ccccc2)ccc1Cl | -0.896 | –
CCOC(=O)CC1(NC(=O)c2cc(COc3cncc(Cl)c3)on2)CCCCC1 | – | 20.6 µM (active)
Cc1ccc(CN(C)C[C@@H]2OCc3cnnn3CCCC(=O)N([C@@H](C)CO)C[C@H]2C)cc1 | -26.1 | –
CC(C)(CCl)C(=O)Nc1ccc(Sc2ccc(F)cc2)cc1 | – | 7.31 µM (active)
CCOC(=O)[C@]12CCCC=C1N(CCC1=CCCCC1)C(=O)[C@H](CC(=O)N1CCOCC1)C2 | – | 16.4 µM (active)
CCOc1nc(NCCN2CCOCC2)nc(Nc2ccc(C)cc2)n1 | -0.278 | –
CCOC(=O)c1cc(-c2ccccc2)n(-c2cccc(C(=O)Nc3cc(OC)cc(OC)c3)c2)c1C | -16.9 | –
CCc1nnc(NC(=O)CSc2nc3c(c(=O)n2-c2ccccc2OC)SCC3)s1 | -17.8 | –
CC(=O)Nc1ccc(C(=O)Nc2nc(-c3cc(C)n(Cc4ccccc4)c3C)cs2)cc1 | – | 14.6 µM (active)
COC(=O)[C@@H]1CCCN1C(=O)c1cc(COc2cccc3cccnc23)on1 | -10.1 | –

SMILES | activity change, negative = growth inhibition [%] | Potency
Cc1c(Br)c([N+](=O)[O-])nn1C(C)C(=O)Nc1nccs1 (centres undefined) | -24.7 | –
C=CCNC(=O)c1cc(-c2ccccc2O)on1 | -29 | –
Cc1cccc(NC(=O)N2CCN(C)c3ncccc32)c1C | -13.9 | –
COCCn1c(SCC(=O)Nc2cc(Cl)ccc2OC)nc2c(c1=O)SC(C)C2 (centres undefined) | – | 20.6 µM (active)
CCOC(=O)c1cn(Cc2cccc(C)c2)nn1 | -21.4 | –
CC(=O)Nc1ccc(S(=O)(=O)N2CCC(NC(=O)c3ccccc3)CC2)cc1 | -9.1 | –
Cc1ccc(-n2nc(N)c3c(=O)oc(N(C)C)nc32)cc1 | -0.449 | –
Cc1cc(C)c(OCC(=O)N(Cc2cccs2)C2CCS(=O)(=O)C2)c(C)c1 (centres undefined) | -24.9 | –
O=C(CN1CCN(S(=O)(=O)c2cccc(Cl)c2)CC1)N1CCCCC1 | 1.53 | –
Cc1ccc(/C=N\n2c(-c3ccccc3)n[nH]c2=S)s1 | -20.4 | –
C[C@H]1CN([C@@H](C)CO)C(=O)CCCn2cc(nn2)CO[C@@H]1CN(C)S(=O)(=O)c1cccs1 | -1.39 | –
OC[C@@H]1CN(Cc2ccc(Cl)cc2)C[C@H](n2cnc3c(NCc4ccncc4)ncnc32)O1 | -16.7 | –
Cc1csc(/N=C/N(C)C)c1C#N | -18 | –
Cc1cc(C)cc(OCC(=O)Nc2c(C(=O)c3ccccc3)oc3ccccc23)c1 | 3.8 | –
CCOc1ccc(C2C(C(=O)Nc3ccc(Cl)cc3)=C(C)Nc3nc(C(F)(F)F)nn32)cc1 (centres undefined) | – | 14.6 µM (active)
COc1ccc(/C(O)=C2\C(=O)C(=O)N(Cc3ccco3)C2c2ccc(OC)cc2OC)cc1 (centres undefined) | -12.4 | –
COc1ccc2nc(N3C(=O)C(O)=C(C(=O)c4ccco4)C3c3ccco3)sc2c1 (centres undefined) | -10.9 | –
CCS(=O)(=O)NCCc1ccc(OC)c(OC)c1 | -19.1 | –
Cc1cc(Cl)ccc1NC(=S)NCCCN1CCCC1=O | 3.78 | –
C[n+]1ccc(/C=C/c2c[nH]c3ccccc23)cc1 | – | 0.651 µM (active)
O=C(Nc1ccc(-n2cccn2)cc1)C1CCN(Cc2ccsc2)CC1 | -23.5 | –
CCOc1ccc(NC(=O)C(=O)NCCc2csc3nc(-c4ccccc4F)nn23)cc1 | -8.41 | –
O=C(CSc1nc2[nH]ncc2c(=O)n1-c1ccccc1)N1CCCc2ccccc21 | -26.4 | –
CCc1c(O)nc(SCC(=O)N2CCCCC2)n(-c2ccccc2C)c1=O | -13.4 | –
